Measurements as given in PubChem BioAssay AID488969 (Vanderbilt High Throughput Screening Facility, 2010).
In all, about 110,000 compounds were measured (“z-score”: median about -0.1, highest 2% from about 2 on). This excerpt belongs to a sample that is enriched for the highest values. The source made the active and inactive calls.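 The calls were made as follows: active = z-score in the third read window above 3 or below -3; inactive = the rest.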

These compounds were tested against Metabotropic glutamate receptor 8 (Rattus norvegicus) (UniProt P70579) (assay: rat mGluR8 modulators via GIRK flux, primary screen, cell-based, thallium flux, HTS (AID 488969)). Conditions: HEK293 rat mGluR8, GIRK (G protein-gated inwardly rectifying potassium channel) thallium flux, FluoZin2; at 10 µM; stronger effect = higher value; submaximal glutamate (EC20) added with thallium.
Chain of Metabotropic glutamate receptor 8 (Rattus norvegicus) (P70579 whole entry, looked up): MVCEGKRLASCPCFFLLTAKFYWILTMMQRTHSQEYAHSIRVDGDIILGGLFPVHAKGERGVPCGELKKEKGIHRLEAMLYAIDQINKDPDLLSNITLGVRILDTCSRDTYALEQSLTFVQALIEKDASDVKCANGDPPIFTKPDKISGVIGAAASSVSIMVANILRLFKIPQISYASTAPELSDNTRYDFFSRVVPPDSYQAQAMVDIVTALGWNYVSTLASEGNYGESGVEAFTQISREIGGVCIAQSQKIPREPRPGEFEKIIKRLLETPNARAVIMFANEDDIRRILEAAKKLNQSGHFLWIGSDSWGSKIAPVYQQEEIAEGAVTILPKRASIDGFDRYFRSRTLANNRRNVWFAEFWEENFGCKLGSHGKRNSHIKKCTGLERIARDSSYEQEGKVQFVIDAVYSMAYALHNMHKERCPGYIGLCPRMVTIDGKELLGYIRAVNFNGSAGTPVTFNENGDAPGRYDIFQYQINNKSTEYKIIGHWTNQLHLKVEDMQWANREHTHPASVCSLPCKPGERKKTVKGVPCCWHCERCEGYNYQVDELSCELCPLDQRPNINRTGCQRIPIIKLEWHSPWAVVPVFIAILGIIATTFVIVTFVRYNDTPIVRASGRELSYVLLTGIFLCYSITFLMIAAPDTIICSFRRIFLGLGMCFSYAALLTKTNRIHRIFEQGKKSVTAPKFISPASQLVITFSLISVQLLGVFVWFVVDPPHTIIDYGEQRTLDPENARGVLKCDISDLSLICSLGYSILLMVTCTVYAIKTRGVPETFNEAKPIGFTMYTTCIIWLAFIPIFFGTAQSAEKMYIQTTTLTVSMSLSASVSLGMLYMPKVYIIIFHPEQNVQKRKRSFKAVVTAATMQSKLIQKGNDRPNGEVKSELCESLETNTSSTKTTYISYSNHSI

SMILES | z-score
COc1cc(/C=C2\SC(=S)N(CC(=O)Nc3ccccn3)C2=O)cc(OC)c1OC | -0.0617
Nn1c(SCC(=O)Nc2ccc3c(c2)OCCO3)nnc1-c1ccccn1 | -0.0196
CC(C)OC(=O)c1c2nc3ccccc3nc2n2c1[nH]c(=O)c1ccccc12 | 16.9 (active)
CCOc1cc(-c2conc2N)cc(OCC)c1OCC | 0.888
COC(=O)CSC1=C(C#N)C(=O)NC(c2ccccc2)S1 (centres undefined) | -0.603
Cn1c(=O)c([N+](=O)[O-])c(NCc2ccccc2)c2ccccc21 | -0.608
Cc1ccccc1CCN(C(=O)Cn1nnc2ccccc21)C(C(=O)NC(C)(C)C)c1ccsc1 (centres undefined) | 0.0716
CC(C)=CC(=O)Nc1nnc(-c2ccccc2)s1 | -0.169
CCCn1nnc(NC(=O)COc2ccc(Cl)cc2)n1 | -0.244
CCc1ccc2c(c1)C1(NN=C(c3cccc4ccccc34)S1)C(=O)N2 (centres undefined) | 4.02 (active)
COc1ccc(/C=N/NC(=S)NC2CCS(=O)(=O)C2)cc1 (centres undefined) | -0.113
O=C(COc1ccc(S(=O)(=O)NC2CCCCC2)cc1Cl)NCc1cccnc1 | -0.567
O=C(Nc1ccncc1)c1ccc2c(c1)C(=O)N(C1CCCCC1)C2=O | 6.89 (active)
CCn1c(SCC(N)=O)nc2sc3c(c2c1=O)CCCC3 | 8.59 (active)
CCn1c2ccccc2c2cc(/C=N/n3cnnc3)ccc21 | -1.04
Cc1nc(C)c(C(=O)Nc2ccc(Oc3ccccc3)cc2)o1 | 6.45 (active)
CCSc1nc2cc(C(=O)OC)ccc2c(=O)n1CC | 0.836
Cc1ccccc1C(=O)NNC(=S)NC(=O)c1ccc(Cl)cc1Cl | 4.35 (active)
COC(=O)c1ccccc1NC(=O)C1CC(=O)N(c2ccccc2)C1 (centres undefined) | -0.0106
CCCCOc1ccc(-c2cc(C(=O)NNC(=S)NCC)c3ccccc3n2)cc1 | -0.155
CCOc1ccc(-c2nnn(CC(=O)NCc3ccco3)n2)cc1OCC | 0.241
O=C(CNC(=O)c1cccc(F)c1)N/N=C/c1cc(Br)ccc1OC(=O)/C=C/c1ccco1 | 2.46
O=C(CCn1c(=S)[nH]c2ccccc2c1=O)N1CCOCC1 | 0.695
COc1cc(OC)cc(C(=O)NC(=S)Nc2ccc3c4c(cccc24)CC3)c1 | 0.967
Cc1ccc2nc3ccc(N4CCCCCCC4)nn3c(=O)c2c1 | -0.682

SMILES | z-score
COCCNC(=O)C(=O)N/N=C/c1ccccc1C(F)(F)F | -0.508
CCN1C(=O)c2cccc3cccc1c23 | -0.389
Cc1cccc(NC(=S)N=Nc2c(O)n(CN3CCOCC3)c3ccccc23)c1C | 2.19
COCCn1c(SCC(=O)c2ccc3c(c2)OCCO3)nnc1-c1ccoc1C | -0.231
CCOC(=O)Cn1c(=N)n(CCOc2cccc(C)c2)c2ccccc21 | 3.95 (active)
CCc1nnc(NC(=O)c2ccc(S(=O)(=O)N3CCc4ccccc4C3)cc2)s1 | -0.158
C=CCNC(=S)NNC(=O)COc1ccc(Cl)cc1Cl | 6.1 (active)
Cc1cc(C)c(NC(=O)c2ccccc2N(C)S(C)(=O)=O)c(C)c1 | 0.0701
COc1ccccc1NC(=O)C(Sc1ccccc1)c1ccccc1 (centres undefined) | 0.792
C=C(C)CNC(=S)Nc1sc2c(c1C(=O)OCC)CC(C)(C)OC2 | 0.296
Cc1nc2ccccn2c1C(=O)NN=C1C2CC3CC(C2)CC1C3 | -0.259
COCCNC(=O)Nc1ccc2nc(-c3cccs3)c(-c3cccs3)nc2c1 | -0.235
CCCCNC(=S)NNC(=O)c1csc(C(C)C)c1 | 0.133
Cc1nnn(C23CC4CC(CC(C4)C2)C3)n1 | -0.708
CCOc1ccc(Nc2ncnc3c2cnn3Cc2ccccc2)cc1 | 2.26
COc1ccc(OCC(O)Cn2c(Nc3ccccc3)nc3c2c(=O)n(C)c(=O)n3C)cc1 (centres undefined) | -0.45
Cc1cc(NCCN2CCOCC2)n2nc(C)c(-c3ccc(Cl)cc3)c2n1 | -0.362
CCN(CC)CCN(Cc1cc2cc(C)ccc2[nH]c1=O)C(=S)NCc1ccco1 | 0.381
CCCN(CCC)C1=N/C(=C\c2ccco2)C(=O)N1c1ccccc1 | -0.536
Cc1nc2ccccc2cc1C(=O)N/N=C/c1ccco1 | 0.211
O=C(COc1ncnc2sccc12)N1CCc2ccccc2C1 | 0.0441
Cc1ccc(Cl)cc1NC(=O)c1cnn2c1NC(c1ccco1)CC2C(F)(F)F (centres undefined) | -0.148
CCOc1ccc(Nc2ncnc(N)n2)cc1 | 4.23 (active)
CC(C)(C)C1CCc2c(sc(NC(=O)c3ccco3)c2C(N)=O)C1 (centres undefined) | 0.458
O=C(O)CCCCNS(=O)(=O)c1ccc(Cl)c(C(F)(F)F)c1 | -0.602

SMILES | z-score
CC(C)(C)C1CCC(OCC(O)CN2CCN(c3ccccc3)CC2)CC1 (centres undefined) | -0.235
O=C(Oc1c(Cl)cc(Cl)c2cccnc12)c1cccc([N+](=O)[O-])c1 | 9.18 (active)
O=C(NCCN1CCCC1)c1ccc2c(=O)n(CCc3ccccc3)c(=O)[nH]c2c1 | 1.17
O=C1N/C(=C\c2ccc(N3CCOCC3)c(F)c2)C(=O)N1Cc1ccccc1 | -0.434
CCOc1cc(/C=N/NC(=O)CNc2ccc(C)cc2)ccc1OC(=O)c1ccccc1 | 0.0308
COc1ccccc1C(=O)Nc1nnc(-c2ccc3c(c2)CCCC3)o1 | -0.536
COc1ccc(C(=O)N2C(=S)NC(=O)/C2=C\c2ccc(C)cc2)cc1 | 2.75
CCOC(=O)c1cnc2ccc(OCC)cc2c1N1CCN(c2ccccc2OC)CC1 | -0.8
CC(C)OCCCNC(=O)c1cc2c(=O)n(C)c3ccccc3c2n1C | -0.527
Cc1cc(C)c(S(C)(=O)=O)c(Oc2ccccc2C)n1 | -0.0363
COc1cc(Cl)c(C)cc1NC(=O)CSC | 0.0277
O=C(N/N=C1/C(=O)c2cccc3cccc1c23)c1ccc(Cl)cc1 | 3.2 (active)
O=C(NC(=S)Nc1nc2ccccc2s1)c1cccs1 | 11.7 (active)
Cc1ccc(Nc2c(-c3ccc(C)o3)nc3cnccn23)cc1 | 2.11
Cn1c(SCCOc2cccc(Cl)c2)nnc1-c1ccncc1 | -0.17
CCN(C(=O)CCN1C(=O)c2ccccc2C1=O)C1CCCCC1 | 0.156
Cc1ccc(CSc2ccc(-c3ccco3)nn2)cc1 | 0.361
CCCn1c(C)cc(=O)c2cc(NC(=O)c3cnccn3)ccc21 | -0.106
CCn1c(-c2ccc(-c3ccccc3)cc2)c[nH]c1=S | 3.86 (active)
O=S(=O)(NCc1cccnc1)c1cccc2cccnc12 | -0.0796
Cc1cc(C(=O)OCC(=O)Nc2ccc(F)c(F)c2)c(C)o1 | 0.0113
Cc1cccc(N=Cc2cc3c(cc2[N+](=O)[O-])OCO3)c1 | -0.0653
CCNC(=O)CSc1nc2cc([N+](=O)[O-])ccc2n1-c1cccc(C(F)(F)F)c1 | -0.0324
CC(=O)Nc1nc2ccc(-c3nc4ccccc4o3)cc2s1 | 2.69
O/N=C/c1cn(-c2ccccc2)nc1-c1ccc2c(c1)OCCO2 | -0.458

SMILES | z-score
CN(C1CCCCC1)S(=O)(=O)c1ccc(NC(=S)NC(=O)c2cccs2)cc1 | 2.93
CCN1CNC(=S)N(c2ccccc2OC)C1 | -0.242
O=C(Nc1ccccc1)c1ccc(OC(=O)c2cc3ccccc3o2)cc1 | -0.284
CN(NC(=O)Nc1ccc(Cl)cc1)c1ncc(C(F)(F)F)cc1Cl | 0.137
CCOC(=O)N1CCN(C(=O)c2ccc3c(=O)n(Cc4ccc(OC)cc4)c(=S)[nH]c3c2)CC1 | -0.232
Nc1nnc(SCC(=O)c2ccco2)s1 | -0.0604
CCOC(=O)c1c(NC(=O)CSc2nnc(C)c(=O)[nH]2)sc2c1CCCC2 | -0.522
CCCCCCn1c2c(c(=N)c3c1CCC3)CCC2 | 1.81
O=C(OCC(=O)N1CCc2ccccc21)c1cccc(S(=O)(=O)N2CCCc3ccccc32)c1 | -0.134
C/C(CC1CC2=C(CC1(C)C)C(C)(C)CCC2)=N\NC(N)=S (centres undefined) | 0.599
CCOc1ccc(NC(=O)CSc2nnc(C3CC3)n2N)cc1 | 0.0098
COC(=O)c1nnn(CC(=O)Nc2cc(Cl)ccc2C)c1C(=O)OC | -0.484
COc1ccc(O)c(/C=N/n2c(-c3ccco3)csc2=Nc2cccnc2)c1 | 0.368
CCOC(=O)C1CCN(C(=O)c2cc(OCC)c(OCC)c(OCC)c2)CC1 | 0.856
C=C(C)COc1ccc(-c2[nH]ncc2-c2ccccc2OC)c(O)c1 | 0.603
O=C(NNC(=O)c1ccccc1-n1cccc1)c1ccc(Cl)cc1Cl | 0.632
COc1cc(/C=C(\C#N)C(=O)Nc2cccnc2)ccc1OC(C)C | 2.99
COc1ccc(CN2C(=O)c3ccccc3C(/C=N\OCc3ccc(F)cc3)C2=O)cc1 (centres undefined) | 0.722
Cc1cnc(NC(=O)COc2cccc3c2OC(C)(C)C3)s1 | 0.713
Cc1cc(Cl)ccc1OCc1n[nH]c(=S)n1C1CCCCC1 | 7.67 (active)
Cc1ccc(C(=O)NNC(=S)NC(=O)c2ccc(Cl)cc2Cl)cc1 | 2.02
CC12CC3(C)CC(C)(C1)CC(C(=O)NC(=S)NC(C)(C)C)(C2)C3 | 0.0601
Cc1cccc(OCCSc2nc3c([nH]2)c(=N)ncn3Cc2ccccc2)c1 | -0.0916
Cc1ccc(C)c(C(=O)CN2C3=NCCCN3c3ccccc32)c1 | 0.0716
O=C(CSc1nc2c(sc3ccccc32)c(=O)n1CCO)NCC1CCCO1 (centres undefined) | 0.0816

SMILES | z-score
COc1ccc(CCC(=O)NCc2cn3ccsc3n2)cc1 | 0.0209
c1ccc2c(c1)CC1(CCCC1)n1nnnc1-2 | -0.648
CC(C)COC(=O)CCNc1n[nH]c(=O)[nH]c1=O | 0.184
CCc1ccc(-c2ccc(C(=O)C(F)(F)F)[nH]2)cc1 | -0.0177
CC12CC3CC(C)(C1)CC(C(=O)NC(=S)N1CCCCC1)(C3)C2 | 8.62 (active)
CCn1c(SCc2nc(-c3ccccc3)no2)nc2ccccc21 | 3.16 (active)
Cc1ccc2oc(-c3cccc(NC(=S)NC(=O)/C=C/c4ccco4)c3)nc2c1 | -0.494
CCOc1cc(C)cc2oc(=O)cc(-c3ccccc3)c12 | 0.0205
Cc1cccc(N=C2NC(=O)/C(=C/C=C/c3ccco3)S2)c1 | 0.7
COc1ccc(NC(=O)Nc2nnc(-c3ccccc3SCc3ccccc3)s2)cc1 | -0.158
O=C(Nc1ccc(Cl)cc1)C1=Cc2cc(Cl)ccc2OC1 | -0.109
CCOc1ccccc1N(CC(=O)Nc1ccccc1C(=O)O)S(C)(=O)=O | 0.403
O=C(c1ccco1)N1CCN(S(=O)(=O)c2ccc(Cl)s2)CC1 | -0.0642
CSc1nc(Sc2ccc(Cl)cc2)c2ccccc2n1 | 0.0499
Cc1ccc(S(=O)(=O)CC(C)N2CCN(C3CCCCC3)CC2)cc1 (centres undefined) | 1.44
O=C(CN1CCCC1)NC12CC3CC(CC(C3)C1)C2 | -0.0651
CN1CCC(C2(O)c3ccccc3CSc3sccc32)CC1 (centres undefined) | 2.02
CN1CCN(Cc2nc3c(c(=O)[nH]c(=O)n3C)n2CCc2ccccc2)CC1 | -0.00916
N#Cc1c(N)nc2c(c1-c1ccncc1)CCCC2 | -0.232
O=C1c2ccccc2C(=O)N1CC1=CCS(=O)(=O)C1 | 0.399
COc1ccc(-c2nc(N)n[nH]2)cc1 | -0.101
C=CCn1c(SCC(=O)NC)nc2sc3c(c2c1=O)CCC3 | -0.523
CCCCC(=O)Nc1nn(CCC)c2nc3ccccc3cc12 | -1.22
CC(=O)N1c2c(ccc3ccccc23)C(C)CC12CCCCC2 (centres undefined) | -0.635
